Test results as given in PubChem BioAssay (NCATS).
Inconclusive results are not listed. A call without a number means that no potency is given here. Calls of active or inactive are those of the source. Calls follow the shape of the dose curve; as a rule, active = well fitted curve in the direction sought with a large enough effect; inconclusive = small, poorly fitted or top-dose-only effect, or another doubt; inactive = no such curve, though single readings can be large; an effect the other way counts as inactive or inconclusive.

Target: Calcium and integrin-binding protein 1 (Homo sapiens) (UniProt Q99828)
Sequence (Q99828 whole entry, looked up): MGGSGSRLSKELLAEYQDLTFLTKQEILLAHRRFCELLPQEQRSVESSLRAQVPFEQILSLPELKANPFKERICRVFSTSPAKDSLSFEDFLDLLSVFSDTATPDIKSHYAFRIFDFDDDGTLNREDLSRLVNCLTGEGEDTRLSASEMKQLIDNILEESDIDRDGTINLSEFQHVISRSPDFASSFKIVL
Assay: Primary qHTS for Identification of Calcium Integrin Binding Protein 1 (CIB1) Competitor (AID 1508620);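 also: GST tagged CIB1 binding a fluorescein labelled alphaIIb integrin peptide tracer; top concentration of the series differs between compounds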
Conditions: CIB1-GST / FITC-alphaIIb peptide fluorescence polarization; series mostly up to 57.7 µM
How it was run: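 Fluorescence polarization competition: CIB1-GST (1 uM final) preincubated with compound 15 min at room temperature, then FITC-labeled alphaIIb peptide (100 nM final) added for another 15 min. Polarization read at Ex 480/Em 540.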

| SMILES | Potency |
| --- | --- |
| CC(C)[C@H](CO)Nc1nc(Nc2ccc(C(=O)O)c(Cl)c2)c2ncn(C(C)C)c2n1 | inactive |
| Cn1c(N2CCCCS2(=O)=O)nc(C(=O)NCc2ccc(F)cc2)c(O)c1=O | inactive |
| CN(C)Cc1ccc(-c2nc3cccc4c3n2CCNC4=O)cc1 | inactive |
| c1cc(-c2sc(-c3ccncc3)c(-c3ccncc3)c2-c2ccncc2)ccn1 | inactive |
| O=c1cc(N2CCOCC2)oc2c(-c3cccc4c3sc3ccccc34)cccc12 | inactive |
| CC(C)(C(=O)NCC(F)(F)C(F)(F)F)C(=O)N[C@@H]1C(=O)Nc2ccccc2-c2ccccc21 | inactive |
| CC(C)n1nc(-c2ccc3oc(N)nc3c2)c2c(N)ncnc21 | inactive |
| COc1ncc(-c2ccc3nccc(-c4ccnnc4)c3c2)cc1NS(=O)(=O)c1ccc(F)cc1F | inactive |
| CC(C)n1cnc2c(NCCCCCCNC(=O)OC(C)(C)C)nc(NCCO)nc21 | inactive |
| COC1CCC(N(C(=O)C2CCC(C)CC2)c2cc(C3=CCCCC3)sc2C(=O)O)CC1 (centres undefined) | inactive |
| O=c1cc(-c2cccc3c2Sc2ccccc2S3)oc(N2CCOCC2)c1 | inactive |
| CNC1CCC(N(Cc2cccc(-c3ccncc3)c2)C(=O)c2sc3c(F)ccc(F)c3c2Cl)CC1 (centres undefined) | inactive |
| CC(=O)Nc1ccc([C@H](C)C(=O)Nc2ncc(C(C)C)s2)cc1 | inactive |
| N[C@@]1(C(=O)O)CS(=O)(=O)[C@H]2[C@H](C(=O)O)[C@H]21 | inactive |
| NC(=O)[C@@H](CCC(F)(F)F)N(Cc1ccc(-c2ncon2)cc1F)S(=O)(=O)c1ccc(Cl)cc1 | inactive |
| CC#CCn1c(N2CCC[C@@H](N)C2)nc2c1c(=O)n(Cc1nc(C)c3ccccc3n1)c(=O)n2C | inactive |
| CC(C)(C)COc1ccc(-n2cc(C(=O)O)cn2)cc1C#N | inactive |
| Clc1cc(Cl)cc(CNc2ncncc2-c2ccc3c(c2)OCO3)c1 | inactive |
| Cc1ccn(-c2ccc(-c3ncco3)cc2)c(=O)c1-c1ccc2nc(N)ncc2c1 | inactive |

| SMILES | Potency |
| --- | --- |
| CO[C@H]1C(=O)[C@]2(C)[C@@H](OC)C[C@H]3OC[C@@]3(OC(C)=O)[C@H]2[C@H](OC(=O)c2ccccc2)[C@]2(O)C[C@H](OC(=O)[C@H](O)[C@@H](NC(=O)OC(C)(C)C)c3ccccc3)C(C)=C1C2(C)C | inactive |
| CC(C)=CC[C@@H](O)C1=CC(=O)c2c(O)ccc(O)c2C1=O | inactive |
| O=C(NC1CCOCC1)c1ccc(-c2cc(-c3cn[nH]c3-c3ccccn3)ccn2)cc1 | inactive |
| CN(C)Cc1cccc(N=C(c2ccccc2)c2c(O)[nH]c3cc(C(=O)N(C)C)ccc23)c1 | inactive |
| Cc1ccc(C(=O)Nc2cccc(C(F)(F)F)c2)cc1Nc1nc(-c2cccnc2)nc2c1cnn2C | inactive |
| O=C(NOCC(O)CO)c1cc(Br)c(F)c(F)c1Nc1ccc(I)cc1F (centres undefined) | inactive |
| O=c1c(O)c(-c2ccc(O)cc2)oc2cc(O)cc(O)c12 | inactive |
| COc1ccc(-n2c(C)c([N+](=O)[O-])c3ccc(O)cc32)cc1 | inactive |
| CC1CCC(C(=O)N(c2cc(C#CC(C)(C)C)sc2C(=O)O)C2CCC(O)CC2)CC1 (centres undefined) | inactive |
| CC1(C)CCC(CN2CCN(c3ccc(C(=O)NS(=O)(=O)c4ccc(NCC5CCOCC5)c([N+](=O)[O-])c4)c(Oc4cnc5[nH]ccc5c4)c3)CC2)=C(c2ccc(Cl)cc2)C1 | inactive |
| O=C1C(Cl)=C(NCCN2CCOCC2)C(=O)c2ncccc21 | inactive |
| COc1ccc(-c2nc(N3CCOCC3)c3sc(CN(C)c4ncc(C(=O)NO)cn4)cc3n2)cn1 | inactive |
| COc1cc(Nc2ncc(F)c(Nc3ccc4c(n3)NC(=O)C(C)(C)O4)n2)cc(OC)c1OC | inactive |
| CC(C)C(C)C=CC(C)C1CCC2C3=CC=C4CC(O)CCC4(C)C3CCC21C (centres undefined) | inactive |
| CC(C)C(=O)Oc1ccc(CO)cc1[C@H](CCN(C(C)C)C(C)C)c1ccccc1 | inactive |
| N[C@H](CSC(c1ccccc1)(c1ccccc1)c1ccccc1)C(=O)O | inactive |
| NS(=O)(=O)c1ccc(NC2=CC(=O)c3ccccc3C2=O)cc1 | inactive |
| CNC(=O)c1ccc2cc(C3(O)CCn4cncc43)ccc2c1 (centres undefined) | inactive |

Test system: not listed separately
Assay: Primary qHTS for small molecule stabilizers of the endoplasmic reticulum resident proteome: Secreted ER Calcium Modulated Protein (SERCaMP) assay (AID 1508630); also: potency is read from the fitted curve at half-maximal effect
Conditions: SH-SY5Y GLuc-SERCaMP (Gaussia luciferase released on ER calcium loss) secretion, thapsigargin, luminescence; series mostly up to 38.4 µM
How it was run: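 GLuc-SERCaMP-expressing SH-SY5Y cells, pretreated 16 h with compound, are challenged with thapsigargin to empty ER calcium stores; after 4 h, coelenterazine is added directly to the medium and luminescence is imaged.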

| SMILES | Potency |
| --- | --- |
| CC(C)[C@H](CO)Nc1nc(Nc2ccc(C(=O)O)c(Cl)c2)c2ncn(C(C)C)c2n1 | inactive |
| Cn1c(N2CCCCS2(=O)=O)nc(C(=O)NCc2ccc(F)cc2)c(O)c1=O | inactive |
| CN(C)Cc1ccc(-c2nc3cccc4c3n2CCNC4=O)cc1 | inactive |
| c1cc(-c2sc(-c3ccncc3)c(-c3ccncc3)c2-c2ccncc2)ccn1 | inactive |
| O=c1cc(N2CCOCC2)oc2c(-c3cccc4c3sc3ccccc34)cccc12 | inactive |
| CC(C)(C(=O)NCC(F)(F)C(F)(F)F)C(=O)N[C@@H]1C(=O)Nc2ccccc2-c2ccccc21 | inactive |
| CC(C)n1nc(-c2ccc3oc(N)nc3c2)c2c(N)ncnc21 | inactive |
| COc1ncc(-c2ccc3nccc(-c4ccnnc4)c3c2)cc1NS(=O)(=O)c1ccc(F)cc1F | inactive |
| CC(C)n1cnc2c(NCCCCCCNC(=O)OC(C)(C)C)nc(NCCO)nc21 | inactive |
| COC1CCC(N(C(=O)C2CCC(C)CC2)c2cc(C3=CCCCC3)sc2C(=O)O)CC1 (centres undefined) | inactive |
| O=c1cc(-c2cccc3c2Sc2ccccc2S3)oc(N2CCOCC2)c1 | inactive |
| CNC1CCC(N(Cc2cccc(-c3ccncc3)c2)C(=O)c2sc3c(F)ccc(F)c3c2Cl)CC1 (centres undefined) | inactive |
| CC(=O)Nc1ccc([C@H](C)C(=O)Nc2ncc(C(C)C)s2)cc1 | inactive |
| N[C@@]1(C(=O)O)CS(=O)(=O)[C@H]2[C@H](C(=O)O)[C@H]21 | inactive |
| NC(=O)[C@@H](CCC(F)(F)F)N(Cc1ccc(-c2ncon2)cc1F)S(=O)(=O)c1ccc(Cl)cc1 | inactive |
| CC#CCn1c(N2CCC[C@@H](N)C2)nc2c1c(=O)n(Cc1nc(C)c3ccccc3n1)c(=O)n2C | inactive |
| CC(C)(C)COc1ccc(-n2cc(C(=O)O)cn2)cc1C#N | inactive |
| Clc1cc(Cl)cc(CNc2ncncc2-c2ccc3c(c2)OCO3)c1 | inactive |
| Cc1ccn(-c2ccc(-c3ncco3)cc2)c(=O)c1-c1ccc2nc(N)ncc2c1 | inactive |

| SMILES | Potency |
| --- | --- |
| CO[C@H]1C(=O)[C@]2(C)[C@@H](OC)C[C@H]3OC[C@@]3(OC(C)=O)[C@H]2[C@H](OC(=O)c2ccccc2)[C@]2(O)C[C@H](OC(=O)[C@H](O)[C@@H](NC(=O)OC(C)(C)C)c3ccccc3)C(C)=C1C2(C)C | inactive |
| CC(C)=CC[C@@H](O)C1=CC(=O)c2c(O)ccc(O)c2C1=O | inactive |
| O=C(NC1CCOCC1)c1ccc(-c2cc(-c3cn[nH]c3-c3ccccn3)ccn2)cc1 | inactive |
| CN(C)Cc1cccc(N=C(c2ccccc2)c2c(O)[nH]c3cc(C(=O)N(C)C)ccc23)c1 | inactive |
| Cc1ccc(C(=O)Nc2cccc(C(F)(F)F)c2)cc1Nc1nc(-c2cccnc2)nc2c1cnn2C | inactive |
| O=C(NOCC(O)CO)c1cc(Br)c(F)c(F)c1Nc1ccc(I)cc1F (centres undefined) | inactive |
| O=c1c(O)c(-c2ccc(O)cc2)oc2cc(O)cc(O)c12 | inactive |
| COc1ccc(-n2c(C)c([N+](=O)[O-])c3ccc(O)cc32)cc1 | inactive |
| CC1CCC(C(=O)N(c2cc(C#CC(C)(C)C)sc2C(=O)O)C2CCC(O)CC2)CC1 (centres undefined) | inactive |
| CC1(C)CCC(CN2CCN(c3ccc(C(=O)NS(=O)(=O)c4ccc(NCC5CCOCC5)c([N+](=O)[O-])c4)c(Oc4cnc5[nH]ccc5c4)c3)CC2)=C(c2ccc(Cl)cc2)C1 | inactive |
| O=C1C(Cl)=C(NCCN2CCOCC2)C(=O)c2ncccc21 | inactive |
| COc1ccc(-c2nc(N3CCOCC3)c3sc(CN(C)c4ncc(C(=O)NO)cn4)cc3n2)cn1 | inactive |
| COc1cc(Nc2ncc(F)c(Nc3ccc4c(n3)NC(=O)C(C)(C)O4)n2)cc(OC)c1OC | inactive |
| CC(C)C(C)C=CC(C)C1CCC2C3=CC=C4CC(O)CCC4(C)C3CCC21C (centres undefined) | 1490 nM (active) |
| CC(C)C(=O)Oc1ccc(CO)cc1[C@H](CCN(C(C)C)C(C)C)c1ccccc1 | inactive |
| N[C@H](CSC(c1ccccc1)(c1ccccc1)c1ccccc1)C(=O)O | inactive |
| NS(=O)(=O)c1ccc(NC2=CC(=O)c3ccccc3C2=O)cc1 | inactive |
| CNC(=O)c1ccc2cc(C3(O)CCn4cncc43)ccc2c1 (centres undefined) | inactive |
